# Test results: paper PMC7862700, “An all-to-all approach to the identification of sequence-specific readers for epigenetic DNA modifications on cytosine”
# Experiments:
# Test in all cases: DAPPL (digital affinity profiling via proximity ligation, sequencing); 10 mM Tris-HCl pH 7.5, 50 mM NaCl, 1 mM DTT, 4% glycerol, room temperature, 30 min; GST-TFs on glutathione beads, 16-mer random dsDNA library, 0.1% formaldehyde crosslink after washing; high values mean tight binding
# Conditions in all cases: protein: recombinant; tags: N-terminal GST; dsDNA, one strand shown
# ETV1 = ETV1 (Homo sapiens, UniProt P50549 1-477)
# Outline: (§1)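 Binding signal is given per hexamer as its read frequency for a factor divided by its frequency in the tag-only sample. GST-fused human transcription factors were expressed in yeast, captured on glutathione beads, barcoded with DNA and pooled with that sample, then incubated with 200 nmole of a 16-mer random double-stranded DNA library in Tris/NaCl/DTT/glycerol buffer for 30 min at room temperature. The pools were then washed, crosslinked, proximity-ligated, amplified by PCR and sequenced on an Illumina NextSeq500.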
# ERF = biological target: T1, ERF (Homo sapiens, UniProt P50548 1-548)
# T1 sequence: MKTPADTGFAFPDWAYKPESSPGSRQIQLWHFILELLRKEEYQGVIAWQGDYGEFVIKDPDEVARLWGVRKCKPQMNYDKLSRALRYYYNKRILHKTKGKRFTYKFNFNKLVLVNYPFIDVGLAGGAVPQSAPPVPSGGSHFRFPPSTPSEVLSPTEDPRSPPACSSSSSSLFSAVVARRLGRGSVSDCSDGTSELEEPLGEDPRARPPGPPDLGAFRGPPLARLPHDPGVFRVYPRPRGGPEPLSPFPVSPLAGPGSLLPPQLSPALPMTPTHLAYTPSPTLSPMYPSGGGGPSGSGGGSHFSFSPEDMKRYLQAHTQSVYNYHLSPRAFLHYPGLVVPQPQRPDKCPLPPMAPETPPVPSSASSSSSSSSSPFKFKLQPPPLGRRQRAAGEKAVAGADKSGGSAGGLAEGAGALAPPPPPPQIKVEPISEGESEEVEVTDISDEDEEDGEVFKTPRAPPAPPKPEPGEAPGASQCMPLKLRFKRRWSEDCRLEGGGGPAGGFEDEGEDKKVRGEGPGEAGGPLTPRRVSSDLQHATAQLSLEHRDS
# Outline: as §1
# ETV3L = biological target: T2, ETV3L (Homo sapiens, UniProt Q6ZN32 1-361)
# T2 sequence: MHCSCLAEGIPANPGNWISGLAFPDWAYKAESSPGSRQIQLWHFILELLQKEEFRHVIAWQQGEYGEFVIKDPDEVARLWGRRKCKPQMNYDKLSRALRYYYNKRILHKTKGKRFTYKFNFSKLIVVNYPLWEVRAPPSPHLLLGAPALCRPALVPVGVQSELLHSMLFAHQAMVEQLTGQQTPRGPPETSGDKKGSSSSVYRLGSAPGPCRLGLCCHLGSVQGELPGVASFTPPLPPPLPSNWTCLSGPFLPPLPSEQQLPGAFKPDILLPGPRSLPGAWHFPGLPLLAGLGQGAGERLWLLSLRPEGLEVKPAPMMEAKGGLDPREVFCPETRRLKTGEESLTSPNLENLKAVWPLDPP
# Outline: as §1
# ETS2 = biological target: T3, ETS2 (Homo sapiens, UniProt P15036 1-469)
# T3 sequence: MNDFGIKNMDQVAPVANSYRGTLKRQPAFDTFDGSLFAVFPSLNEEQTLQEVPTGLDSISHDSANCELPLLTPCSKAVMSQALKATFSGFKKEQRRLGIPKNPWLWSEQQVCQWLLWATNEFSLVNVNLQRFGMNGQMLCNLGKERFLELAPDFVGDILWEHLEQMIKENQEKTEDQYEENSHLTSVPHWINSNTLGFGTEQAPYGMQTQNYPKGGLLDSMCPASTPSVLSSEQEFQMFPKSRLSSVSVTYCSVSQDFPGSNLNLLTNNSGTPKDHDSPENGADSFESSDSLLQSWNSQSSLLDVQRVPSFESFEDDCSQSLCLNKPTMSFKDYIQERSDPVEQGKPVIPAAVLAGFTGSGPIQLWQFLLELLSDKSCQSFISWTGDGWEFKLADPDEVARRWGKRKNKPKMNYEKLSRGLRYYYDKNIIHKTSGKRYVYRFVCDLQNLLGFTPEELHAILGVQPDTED
# Outline: as §1
# SPDEF = biological target: T4, SPDEF (Homo sapiens, UniProt O95238 1-335)
# T4 sequence: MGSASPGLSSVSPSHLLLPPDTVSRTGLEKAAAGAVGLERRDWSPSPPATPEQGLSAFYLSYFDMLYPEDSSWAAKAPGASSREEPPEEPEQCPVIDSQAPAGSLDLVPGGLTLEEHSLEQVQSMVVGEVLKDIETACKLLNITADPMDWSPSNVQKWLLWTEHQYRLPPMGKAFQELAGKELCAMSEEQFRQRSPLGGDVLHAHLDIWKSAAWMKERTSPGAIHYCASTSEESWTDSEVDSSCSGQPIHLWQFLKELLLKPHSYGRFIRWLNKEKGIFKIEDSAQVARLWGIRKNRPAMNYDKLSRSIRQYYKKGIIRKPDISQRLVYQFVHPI
# Outline: as §1
# ETV7 = biological target: T5, ETV7 (Homo sapiens, UniProt Q9Y603 1-341)
# T5 sequence: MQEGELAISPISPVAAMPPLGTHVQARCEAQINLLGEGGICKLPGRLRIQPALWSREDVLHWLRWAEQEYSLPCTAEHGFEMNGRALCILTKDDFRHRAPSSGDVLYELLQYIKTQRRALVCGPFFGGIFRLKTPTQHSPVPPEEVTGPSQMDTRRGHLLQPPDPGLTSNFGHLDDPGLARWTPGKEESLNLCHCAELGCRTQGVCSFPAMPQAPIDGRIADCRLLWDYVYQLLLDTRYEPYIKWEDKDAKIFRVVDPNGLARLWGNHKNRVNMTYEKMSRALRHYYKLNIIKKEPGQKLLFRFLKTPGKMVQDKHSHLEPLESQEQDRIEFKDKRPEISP
# Outline: as §1
# ELF5 = biological target: T6, ELF5 (Homo sapiens, UniProt Q9UKW6-2 1-255)
# T6 sequence: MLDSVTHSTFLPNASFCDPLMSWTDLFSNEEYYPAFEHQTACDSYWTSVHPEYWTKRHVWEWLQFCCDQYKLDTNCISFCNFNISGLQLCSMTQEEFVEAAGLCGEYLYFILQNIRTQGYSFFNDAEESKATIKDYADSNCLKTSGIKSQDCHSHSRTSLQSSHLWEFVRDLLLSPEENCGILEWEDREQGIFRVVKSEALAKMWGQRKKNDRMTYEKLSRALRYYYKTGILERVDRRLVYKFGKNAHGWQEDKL
# Outline: as §1
# ETV3 = biological target: T7, ETV3 (Homo sapiens, UniProt P41162-2 1-143)
# T7 sequence: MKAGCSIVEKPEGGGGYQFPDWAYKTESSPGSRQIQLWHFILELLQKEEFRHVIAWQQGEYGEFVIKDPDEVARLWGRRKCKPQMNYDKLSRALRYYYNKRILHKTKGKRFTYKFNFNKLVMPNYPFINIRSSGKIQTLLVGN
# Outline: as §1
# ETV6 = ETV6 (Homo sapiens, UniProt P41212 1-452)
# Outline: as §1
# Chain of ETV6 (P41212 whole entry): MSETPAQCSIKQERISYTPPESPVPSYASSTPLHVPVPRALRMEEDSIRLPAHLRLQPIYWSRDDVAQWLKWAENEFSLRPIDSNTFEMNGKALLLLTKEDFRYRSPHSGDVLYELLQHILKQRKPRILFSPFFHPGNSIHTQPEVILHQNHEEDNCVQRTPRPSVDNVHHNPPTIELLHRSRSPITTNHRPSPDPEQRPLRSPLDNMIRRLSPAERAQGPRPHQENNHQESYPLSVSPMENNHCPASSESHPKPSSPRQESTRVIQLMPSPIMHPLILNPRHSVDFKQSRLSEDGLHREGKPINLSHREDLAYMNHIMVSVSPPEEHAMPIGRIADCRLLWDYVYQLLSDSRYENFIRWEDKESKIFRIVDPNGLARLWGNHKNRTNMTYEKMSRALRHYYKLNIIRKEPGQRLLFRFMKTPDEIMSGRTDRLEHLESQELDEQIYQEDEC
# Chain of ETV1 (P50549 whole entry, the tested form may be a part): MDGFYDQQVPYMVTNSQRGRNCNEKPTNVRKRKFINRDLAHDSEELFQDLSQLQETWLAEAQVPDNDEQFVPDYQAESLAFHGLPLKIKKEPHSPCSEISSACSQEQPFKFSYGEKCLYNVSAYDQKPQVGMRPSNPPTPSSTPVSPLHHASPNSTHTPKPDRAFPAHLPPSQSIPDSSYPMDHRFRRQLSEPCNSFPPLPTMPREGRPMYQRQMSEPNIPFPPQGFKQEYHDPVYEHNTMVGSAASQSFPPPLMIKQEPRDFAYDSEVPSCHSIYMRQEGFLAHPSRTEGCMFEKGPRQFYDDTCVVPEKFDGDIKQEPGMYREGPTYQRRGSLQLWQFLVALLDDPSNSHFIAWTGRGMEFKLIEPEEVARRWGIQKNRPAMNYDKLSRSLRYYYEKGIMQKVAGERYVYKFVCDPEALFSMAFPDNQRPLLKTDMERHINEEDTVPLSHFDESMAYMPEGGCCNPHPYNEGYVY
sequence,measurement,setting,value
TTGAAA,binding signal,ETV1,"1.16 fold enrichment (6-mer frequency, TF over GST control)"
same,binding signal,ERF,"1.13 fold enrichment (6-mer frequency, TF over GST control)"
same,binding signal,ETV3L,"1.23 fold enrichment (6-mer frequency, TF over GST control)"
same,binding signal,ETS2,"1.24 fold enrichment (6-mer frequency, TF over GST control)"
same,binding signal,SPDEF,"1.07 fold enrichment (6-mer frequency, TF over GST control)"
same,binding signal,ETV7,"1.19 fold enrichment (6-mer frequency, TF over GST control)"
same,binding signal,ELF5,"1.03 fold enrichment (6-mer frequency, TF over GST control)"
same,binding signal,ETV3,"1.17 fold enrichment (6-mer frequency, TF over GST control)"
same,binding signal,ETV6,"1.09 fold enrichment (6-mer frequency, TF over GST control)"
